This is part of a sample that, as a whole, favours compounds with a hit. Of some 79,000 tested, about 15% had one in any assay. Unmarked numbers belong to inactive results. The source made the active and inactive calls. Rule as the data show it: active = growth inhibition above about 70%; inactive = the rest.
What was measured:
[1] = NCI Yeast Anticancer Drug Screen. Data for the rad50 strain (AID 155);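 also: 0% = growth of vehicle-only cultures of the same strain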; conditions: S. cerevisiae rad50 strain growth inhibition, active compounds read high
Outline: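 DNA repair mutant yeast, compound exposure, growth read-out; inhibition is taken relative to vehicle.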

[2] = NCI Yeast Anticancer Drug Screen. Data for the mec2-1 strain (AID 157); conditions: S. cerevisiae mec2-1 strain, active compounds read high
Outline: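 Vehicle-treated cultures served as reference for growth inhibition of compound-exposed mec2-1 yeast.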

[3] = NCI Yeast Anticancer Drug Screen. Data for the sgs1 mgt1 strain (AID 161);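 also: 0% = growth of cultures given vehicle only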; conditions: S. cerevisiae sgs1 mgt1 strain, active compounds read high
Outline: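 Inhibition of yeast growth, normalised to vehicle-treated controls, is reported for a strain bearing genetic alterations in DNA damage repair.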

[4] = NCI Yeast Anticancer Drug Screen. Data for the cln2 rad14 strain (AID 165);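 also: 0% = growth equal to vehicle treated cultures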; conditions: S. cerevisiae cln2 rad14 strain, active compounds read high
Outline: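 Each compound was tested on cln2 rad14 yeast. Inhibition of growth was calculated against vehicle-exposed controls.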

[5] = NCI Yeast Anticancer Drug Screen. Data for the bub3 strain (AID 167); conditions: S. cerevisiae bub3 mutant strain, active compounds read high
Outline: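 In this screen, a yeast mutant lacking normal mitotic checkpoint function is challenged with compound. Relative growth versus vehicle gives the inhibition value.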

[6] = NCI Yeast Anticancer Drug Screen. Data for the mlh1 rad18 strain (AID 175); conditions: S. cerevisiae mlh1 rad18 strain growth inhibition, active compounds read high
Outline: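 Vehicle-treated cultures served as the reference for growth inhibition in a yeast strain carrying DNA damage repair alterations exposed to each compound.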

[7] = at 5.0 µM (retest, dose inferred, filed as 0.5)
[8] = at 50.0 µM (retest, dose inferred, filed as 5.0)

SMILES	growth inhibition [1, 7]	growth inhibition [1, 8]	growth inhibition ([1]; at 50.0 µM)	growth inhibition [2, 7]	growth inhibition [2, 8]	growth inhibition ([2]; at 50.0 µM)	growth inhibition [3, 7]	growth inhibition [3, 8]	growth inhibition ([3]; at 50.0 µM)	growth inhibition [4, 7]	growth inhibition [4, 8]	growth inhibition ([4]; at 50.0 µM)	growth inhibition [5, 7]	growth inhibition [5, 8]	growth inhibition ([5]; at 50.0 µM)	growth inhibition [6, 7]	growth inhibition [6, 8]	growth inhibition ([6]; at 50.0 µM)
COc1ncc(Br)cc1C(=O)NCCc1ccc(S(=O)(=O)NC(=O)NC2CCCCC2)cc1	4%	96% (active)	92.8% (active)	5%	94% (active)	95.5% (active)	-1%	94% (active)	95.3% (active)	5%	96% (active)	96.2% (active)	18%	97% (active)	94.2% (active)	11%	94% (active)	94.9% (active)
N#CC(Cl)CS(=O)(=O)c1ccccc1 (configuration not stated)	81% (active)	100% (active)	99.5% (active)	96% (active)	100% (active)	99.5% (active)	31%	99% (active)	99.5% (active)	49%	99% (active)	99.2% (active)	95% (active)	100% (active)	95.2% (active)	88% (active)	100% (active)	99.5% (active)
CCCCCOC(=O)CSC#N	93% (active)	99% (active)	98.7% (active)	97% (active)	99% (active)	99% (active)	96% (active)	98% (active)	98.8% (active)	79% (active)	99% (active)	98.5% (active)	96% (active)	99% (active)	98.7% (active)	91% (active)	99% (active)	98.8% (active)
NNc1ccccc1F	-34%	96% (active)	99.2% (active)	-32%	97% (active)	99.7% (active)	-42%	92% (active)	97.8% (active)	-41%	65%	98% (active)	-45%	44%	99.2% (active)	-58%	95% (active)	98.9% (active)
O=C(/C=C(/Nc1ccccc1)C(=O)c1ccccc1)c1ccccc1	3%	77% (active)	30.6%	9%	96% (active)	37.2%	8%	90% (active)	68.8%	0%	39%	-5.1%	13%	33%	74% (active)	6%	91% (active)	37.7%
OB1c2ccccc2CCc2ccccc21	-4%	99% (active)	99.3% (active)	-7%	99% (active)	99.5% (active)	-4%	99% (active)	99.5% (active)	-13%	98% (active)	96.6% (active)	-25%	99% (active)	99.2% (active)	-2%	99% (active)	99% (active)
O=c1c2cc3ccccc3cc2c(=O)n2n1CC=CC2	8%	39%	74.2% (active)	-1%	6%	15.9%	9%	18%	22%	4%	10%	26.8%	2%	-1%	-0.8%	25%	46%	10.8%
CCOC(CN(C)C(=O)Nc1ccc(Cl)c(Cl)c1)OCC	-31%	52%	63.7%	2%	61%	32.7%	-15%	56%	58.6%	-17%	45%	67.8%	-26%	71% (active)	54.9%	-25%	84% (active)	38.7%
O=C1C=C(c2ccccc2)O/C1=C\C(=O)c1ccc(Cl)cc1	48%	48%	89.3% (active)	43%	43%	90.9% (active)	54%	54%	86.4% (active)	14%	14%	87.5% (active)	22%	22%	88% (active)	44%	44%	84.5% (active)
COC12C(COC(N)=O)C3=C(C(=O)C(C)=C(N)C3=O)N1CC1C2N1C(=O)c1ccc(Cl)cc1 (configuration not stated)	12%	57%	43.3%	15%	75% (active)	50.1%	20%	81% (active)	65.5%	3%	72% (active)	46.4%	3%	50%	43.4%	25%	86% (active)	71.1% (active)
C=C1C(=O)OC2CC(C)C3C=CC(=O)C3CC12 (configuration not stated)	17%	55%	88.7% (active)	12%	50%	91.6% (active)	15%	57%	91.3% (active)	24%	40%	89.3% (active)	22%	72% (active)	88.2% (active)	16%	34%	90.6% (active)
OC1C2CCC1C1C3C=CC(C3)C21 (configuration not stated)	1%	91% (active)	84.8% (active)	5%	93% (active)	62.2%	11%	88% (active)	42.4%	-3%	38%	70.2% (active)	11%	85% (active)	52.1%	-1%	94% (active)	83% (active)
O=C(CC1CCCC(CC(=O)c2ccccc2)N1CCc1ccccc1)c1ccccc1 (configuration not stated)	39%	97% (active)	89.7% (active)	23%	99% (active)	90.6% (active)	41%	98% (active)	92.8% (active)	27%	97% (active)	91.8% (active)	41%	98% (active)	89.7% (active)	34%	98% (active)	89.2% (active)
C/C(=N\Oc1ncc([N+](=O)[O-])c(O/N=C(\C)c2ccccc2)n1)c1ccccc1	52%	-24%	43.2%	37%	-11%	66.8%	53%	-10%	83% (active)	28%	-20%	45.7%	48%	-16%	50.6%	54%	-11%	94.2% (active)
Oc1ccc(C/C=C/c2ccccc2)cc1O	3%	98% (active)	56.8%	4%	99% (active)	99.1% (active)	13%	99% (active)	47.8%	-7%	98% (active)	98.8% (active)	-1%	98% (active)	99.2% (active)	9%	98% (active)	99.2% (active)
CC(C)NC(=O)OCc1c2c(n(C)c1COC(=O)NC(C)C)-c1ccccc1CC2	77% (active)	97% (active)	98.2% (active)	14%	98% (active)	98.6% (active)	13%	97% (active)	98.4% (active)	-5%	97% (active)	97.8% (active)	4%	98% (active)	97.6% (active)	26%	96% (active)	98.2% (active)
O=C(c1ccc(Cl)cc1)c1ccc([N+](=O)[O-])cc1	13%	-4%	5.35%	-4%	1%	-16.4%	4%	-14%	4.6%	-3%	1%	-2.2%	3%	31%	74.5% (active)	-3%	7%	8.05%
CN(C)/C=C(\C(=O)c1ccccc1)n1nc(-c2ccccc2)cc1-c1ccccc1	15%	45%	72.5% (active)	-4%	20%	73.7% (active)	11%	48%	83.3% (active)	22%	50%	70.2% (active)	-3%	38%	74% (active)	16%	54%	81.3% (active)
O=C(O)CCC/C(=N\Nc1ccccc1)C(=O)O	5%	97% (active)	98.5% (active)	2%	99% (active)	99.2% (active)	6%	97% (active)	98.7% (active)	0%	99% (active)	97.4% (active)	1%	98% (active)	99% (active)	7%	98% (active)	98.3% (active)

Reference: PubChem BioAssay (NCI)
